Results on two sequences are retold here after PMC7862700, “An all-to-all approach to the identification of sequence-specific readers for epigenetic DNA modifications on cytosine”.

Assay in all cases: DAPPL (digital affinity profiling via proximity ligation, sequencing); 10 mM Tris-HCl pH 7.5, 50 mM NaCl, 1 mM DTT, 4% glycerol, room temperature, 30 min; GST-TFs on glutathione beads, 16-mer random dsDNA library, 0.1% formaldehyde crosslink after washing; high values mean tight binding
Common to all, as to settings: protein: recombinant; tags: N-terminal GST; dsDNA, one strand shown

In one test the target is T1, FLI1 (Homo sapiens, UniProt Q01543 1-452).
T1 sequence: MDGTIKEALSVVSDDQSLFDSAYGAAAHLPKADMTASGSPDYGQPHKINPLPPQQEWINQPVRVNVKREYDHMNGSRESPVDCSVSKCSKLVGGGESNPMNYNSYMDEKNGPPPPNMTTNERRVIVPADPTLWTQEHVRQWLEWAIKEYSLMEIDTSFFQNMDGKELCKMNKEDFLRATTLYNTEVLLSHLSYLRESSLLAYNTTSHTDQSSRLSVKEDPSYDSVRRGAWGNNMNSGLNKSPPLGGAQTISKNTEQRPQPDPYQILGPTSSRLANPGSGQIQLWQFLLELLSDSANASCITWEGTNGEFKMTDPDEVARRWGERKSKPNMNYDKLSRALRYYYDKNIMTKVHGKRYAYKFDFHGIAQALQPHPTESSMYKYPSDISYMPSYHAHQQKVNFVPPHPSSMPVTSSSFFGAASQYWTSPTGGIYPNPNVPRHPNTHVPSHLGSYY
In short, it runs like this: (§1)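 Binding signal is each hexamer's read frequency for a factor divided by its frequency in the tag-only sample. The factors were GST-fused human transcription factors from yeast, captured on glutathione beads, DNA-barcoded and pooled with that sample. Pools were incubated with 200 nmole of a random double-stranded 16-mer DNA library in Tris/NaCl/DTT/glycerol buffer at room temperature for 30 min, then washed, crosslinked with 0.1% formaldehyde, proximity-ligated with BsaI/T4 ligase (1 h, 37 °C), PCR-amplified and sequenced on an Illumina NextSeq500.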

In the next test the target is T2, ELK1 (Homo sapiens, UniProt P19419 1-428).
T2 sequence: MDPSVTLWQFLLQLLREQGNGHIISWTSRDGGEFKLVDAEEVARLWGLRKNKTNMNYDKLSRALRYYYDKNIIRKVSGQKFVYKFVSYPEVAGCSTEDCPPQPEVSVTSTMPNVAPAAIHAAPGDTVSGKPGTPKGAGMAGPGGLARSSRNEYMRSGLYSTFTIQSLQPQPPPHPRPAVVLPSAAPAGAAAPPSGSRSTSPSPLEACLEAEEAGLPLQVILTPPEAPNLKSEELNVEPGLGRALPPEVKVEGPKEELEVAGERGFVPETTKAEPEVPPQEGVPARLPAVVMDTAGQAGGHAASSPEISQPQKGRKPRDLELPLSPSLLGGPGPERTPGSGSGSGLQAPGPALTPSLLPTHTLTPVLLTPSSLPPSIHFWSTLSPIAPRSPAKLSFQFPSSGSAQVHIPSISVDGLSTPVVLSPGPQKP
In short, it runs like this:
as §1

For a further test, the target named is T3, GABPA (Homo sapiens, UniProt Q06546 1-454).
T3 sequence: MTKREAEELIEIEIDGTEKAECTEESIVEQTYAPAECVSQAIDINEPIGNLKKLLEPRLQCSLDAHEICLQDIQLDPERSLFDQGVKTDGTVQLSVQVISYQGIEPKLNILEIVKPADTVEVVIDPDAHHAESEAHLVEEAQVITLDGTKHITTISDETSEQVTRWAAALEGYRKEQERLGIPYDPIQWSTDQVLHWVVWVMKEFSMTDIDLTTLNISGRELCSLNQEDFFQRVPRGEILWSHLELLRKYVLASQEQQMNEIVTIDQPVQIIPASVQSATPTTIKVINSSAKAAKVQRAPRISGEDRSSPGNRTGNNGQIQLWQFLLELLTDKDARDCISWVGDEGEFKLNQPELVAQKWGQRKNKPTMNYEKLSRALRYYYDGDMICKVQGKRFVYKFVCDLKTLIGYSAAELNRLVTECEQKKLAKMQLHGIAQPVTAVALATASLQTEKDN
In short, it runs like this: as §1

In the next test the target is T4, ERG (Homo sapiens, UniProt P11308 1-479).
T4 sequence: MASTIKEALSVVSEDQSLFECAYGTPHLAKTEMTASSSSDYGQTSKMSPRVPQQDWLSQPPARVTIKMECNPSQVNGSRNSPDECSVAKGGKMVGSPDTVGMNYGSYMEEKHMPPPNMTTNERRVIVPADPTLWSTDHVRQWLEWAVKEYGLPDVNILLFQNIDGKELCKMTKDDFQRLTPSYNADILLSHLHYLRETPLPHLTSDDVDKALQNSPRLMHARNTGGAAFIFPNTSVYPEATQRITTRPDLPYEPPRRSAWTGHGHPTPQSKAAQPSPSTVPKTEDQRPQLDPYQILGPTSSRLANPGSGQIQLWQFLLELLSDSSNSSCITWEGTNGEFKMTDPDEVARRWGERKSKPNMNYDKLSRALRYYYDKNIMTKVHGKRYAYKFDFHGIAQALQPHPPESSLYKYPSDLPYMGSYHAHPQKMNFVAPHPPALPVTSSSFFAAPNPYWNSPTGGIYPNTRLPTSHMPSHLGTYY
Summed up: as §1

The next test concerns the target SPI1 (Homo sapiens, UniProt P17947 1-270). In short, it runs like this:
as §1

Another test has as its target SPIB (Homo sapiens, UniProt Q01892 1-262). Summed up: as §1
In another test the target is T5, FEV (Homo sapiens, UniProt Q99581 1-238).
T5 sequence: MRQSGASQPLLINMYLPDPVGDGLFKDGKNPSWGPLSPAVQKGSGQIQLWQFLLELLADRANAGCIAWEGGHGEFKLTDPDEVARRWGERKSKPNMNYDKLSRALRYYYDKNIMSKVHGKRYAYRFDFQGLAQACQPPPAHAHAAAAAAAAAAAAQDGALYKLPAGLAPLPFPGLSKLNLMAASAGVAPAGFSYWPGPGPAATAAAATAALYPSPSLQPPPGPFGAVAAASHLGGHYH
In short, it runs like this: as §1

In the next test the target is ETV5 (Homo sapiens, UniProt P41161 1-510). Summed up: as §1
The target of another test is T6, SPIC (Homo sapiens, UniProt Q8N5J4 1-248).
T6 sequence: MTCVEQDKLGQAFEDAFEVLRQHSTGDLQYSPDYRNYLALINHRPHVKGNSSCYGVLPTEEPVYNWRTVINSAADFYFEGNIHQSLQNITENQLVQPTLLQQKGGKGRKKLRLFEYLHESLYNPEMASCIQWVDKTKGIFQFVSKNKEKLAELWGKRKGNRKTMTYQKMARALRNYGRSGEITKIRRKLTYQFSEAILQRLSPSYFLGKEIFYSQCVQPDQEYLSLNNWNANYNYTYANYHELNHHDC
In short, it runs like this: as §1

Another test has as its target ELF4 (Homo sapiens, UniProt Q99607 1-663). In short, it runs like this:
as §1

A further test concerns the target T7, ELK4 (Homo sapiens, UniProt P28324-2 1-405).
T7 sequence: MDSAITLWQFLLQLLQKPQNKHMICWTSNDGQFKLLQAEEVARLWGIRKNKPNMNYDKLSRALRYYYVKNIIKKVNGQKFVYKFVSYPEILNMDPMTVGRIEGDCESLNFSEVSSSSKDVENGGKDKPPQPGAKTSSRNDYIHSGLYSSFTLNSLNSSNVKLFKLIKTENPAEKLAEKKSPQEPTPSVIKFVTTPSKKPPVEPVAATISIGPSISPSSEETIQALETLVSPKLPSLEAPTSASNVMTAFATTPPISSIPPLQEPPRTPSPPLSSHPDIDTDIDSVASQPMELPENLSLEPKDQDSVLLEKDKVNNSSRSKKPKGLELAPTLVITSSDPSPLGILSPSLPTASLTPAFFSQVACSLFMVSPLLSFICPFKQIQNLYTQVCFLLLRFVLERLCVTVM
In short, it runs like this:
as §1

The next test concerns the target T8, ETV2 (Homo sapiens, UniProt O00321 1-342).
T8 sequence: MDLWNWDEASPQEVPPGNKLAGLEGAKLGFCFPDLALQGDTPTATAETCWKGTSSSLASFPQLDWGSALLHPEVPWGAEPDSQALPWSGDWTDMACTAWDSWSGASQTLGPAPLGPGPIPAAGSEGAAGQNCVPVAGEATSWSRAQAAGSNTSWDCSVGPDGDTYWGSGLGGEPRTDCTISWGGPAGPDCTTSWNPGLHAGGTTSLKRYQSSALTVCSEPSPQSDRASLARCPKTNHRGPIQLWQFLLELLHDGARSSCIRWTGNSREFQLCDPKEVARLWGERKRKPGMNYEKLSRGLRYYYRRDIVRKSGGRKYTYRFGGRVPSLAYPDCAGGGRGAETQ
Summed up: as §1

The target of a further test is T9, ELF3 (Homo sapiens, UniProt P78545 1-371).
T9 sequence: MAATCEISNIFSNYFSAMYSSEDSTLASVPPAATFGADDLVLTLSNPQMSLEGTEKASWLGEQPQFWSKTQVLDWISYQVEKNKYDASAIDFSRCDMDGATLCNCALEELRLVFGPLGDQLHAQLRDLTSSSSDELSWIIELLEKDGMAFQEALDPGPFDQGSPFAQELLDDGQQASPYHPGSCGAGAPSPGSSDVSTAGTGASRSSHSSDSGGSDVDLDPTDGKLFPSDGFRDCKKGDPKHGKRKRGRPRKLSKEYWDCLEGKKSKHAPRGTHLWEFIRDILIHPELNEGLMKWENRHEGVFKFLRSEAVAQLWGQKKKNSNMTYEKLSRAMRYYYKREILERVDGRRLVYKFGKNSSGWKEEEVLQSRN
Summed up:
as §1

The target in the next test is CRX (Homo sapiens, UniProt O43186 1-299). In short, it runs like this:
as §1

Another test concerns the target ETV1 (Homo sapiens, UniProt P50549 1-477). Summed up:
as §1

Another test deals with ELF1 (Homo sapiens, UniProt P32519 1-619). In short, it runs like this:
as §1

The next test addresses T10, EHF (Homo sapiens, UniProt Q9NZC4 1-300).
T10 sequence: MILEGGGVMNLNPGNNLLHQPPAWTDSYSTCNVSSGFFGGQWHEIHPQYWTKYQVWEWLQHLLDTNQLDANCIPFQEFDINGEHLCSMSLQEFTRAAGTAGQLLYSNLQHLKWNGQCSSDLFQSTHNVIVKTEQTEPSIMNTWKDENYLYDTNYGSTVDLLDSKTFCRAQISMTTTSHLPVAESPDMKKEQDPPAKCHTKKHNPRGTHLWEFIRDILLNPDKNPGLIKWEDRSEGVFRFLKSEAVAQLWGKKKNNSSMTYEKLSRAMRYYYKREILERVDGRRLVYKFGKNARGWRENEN
In short, it runs like this:
as §1

The target of another test is T11, ELK3 (Homo sapiens, UniProt P41970 1-407).
T11 sequence: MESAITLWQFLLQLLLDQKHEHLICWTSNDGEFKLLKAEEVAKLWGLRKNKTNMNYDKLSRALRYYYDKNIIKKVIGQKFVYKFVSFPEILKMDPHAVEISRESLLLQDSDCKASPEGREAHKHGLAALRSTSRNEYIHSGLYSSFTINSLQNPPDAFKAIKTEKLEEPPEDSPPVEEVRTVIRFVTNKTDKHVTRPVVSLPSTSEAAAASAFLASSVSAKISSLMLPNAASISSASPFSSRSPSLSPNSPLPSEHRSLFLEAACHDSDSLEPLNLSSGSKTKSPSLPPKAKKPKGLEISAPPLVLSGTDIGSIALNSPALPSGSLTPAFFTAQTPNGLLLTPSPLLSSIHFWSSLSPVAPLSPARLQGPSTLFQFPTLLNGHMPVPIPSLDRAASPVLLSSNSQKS
In short, it runs like this: as §1

Sequence of ETV1 (P50549 whole entry): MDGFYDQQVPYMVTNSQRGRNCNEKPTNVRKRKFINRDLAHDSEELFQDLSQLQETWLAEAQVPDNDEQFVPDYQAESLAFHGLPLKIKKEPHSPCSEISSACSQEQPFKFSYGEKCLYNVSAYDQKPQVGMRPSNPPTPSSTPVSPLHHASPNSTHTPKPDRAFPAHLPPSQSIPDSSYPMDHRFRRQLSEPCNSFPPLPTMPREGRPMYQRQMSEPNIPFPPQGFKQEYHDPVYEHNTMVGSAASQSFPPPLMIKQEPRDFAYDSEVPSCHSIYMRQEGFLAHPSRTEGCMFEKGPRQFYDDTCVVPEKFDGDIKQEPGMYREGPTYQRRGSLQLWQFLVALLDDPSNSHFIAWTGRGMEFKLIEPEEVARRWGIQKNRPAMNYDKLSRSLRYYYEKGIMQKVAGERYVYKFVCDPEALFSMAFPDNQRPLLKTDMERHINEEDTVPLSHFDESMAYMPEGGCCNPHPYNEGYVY
Sequence of SPIB (Q01892 whole entry): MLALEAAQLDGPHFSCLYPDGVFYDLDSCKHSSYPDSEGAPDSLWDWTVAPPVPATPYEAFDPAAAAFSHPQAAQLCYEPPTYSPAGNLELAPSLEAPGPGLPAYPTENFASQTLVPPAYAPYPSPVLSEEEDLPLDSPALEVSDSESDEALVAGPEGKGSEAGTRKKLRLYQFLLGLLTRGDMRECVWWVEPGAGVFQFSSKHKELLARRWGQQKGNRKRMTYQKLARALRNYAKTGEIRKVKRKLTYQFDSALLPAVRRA
Sequence of ETV5 (P41161 whole entry): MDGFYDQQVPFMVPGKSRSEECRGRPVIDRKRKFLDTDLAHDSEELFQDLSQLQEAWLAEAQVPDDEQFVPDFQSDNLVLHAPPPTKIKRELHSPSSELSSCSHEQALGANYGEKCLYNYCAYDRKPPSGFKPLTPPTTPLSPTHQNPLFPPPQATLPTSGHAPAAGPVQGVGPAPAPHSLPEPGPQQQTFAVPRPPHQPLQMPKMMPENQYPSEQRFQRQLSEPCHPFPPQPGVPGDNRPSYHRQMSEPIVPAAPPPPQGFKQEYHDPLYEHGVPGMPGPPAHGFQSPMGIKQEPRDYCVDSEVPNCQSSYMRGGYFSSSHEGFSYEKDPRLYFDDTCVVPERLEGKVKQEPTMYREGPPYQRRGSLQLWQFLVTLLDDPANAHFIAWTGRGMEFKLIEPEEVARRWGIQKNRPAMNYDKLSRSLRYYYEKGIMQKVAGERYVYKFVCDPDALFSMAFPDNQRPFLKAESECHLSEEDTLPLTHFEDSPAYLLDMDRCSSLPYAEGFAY
Sequence of ELF4 (Q99607 whole entry): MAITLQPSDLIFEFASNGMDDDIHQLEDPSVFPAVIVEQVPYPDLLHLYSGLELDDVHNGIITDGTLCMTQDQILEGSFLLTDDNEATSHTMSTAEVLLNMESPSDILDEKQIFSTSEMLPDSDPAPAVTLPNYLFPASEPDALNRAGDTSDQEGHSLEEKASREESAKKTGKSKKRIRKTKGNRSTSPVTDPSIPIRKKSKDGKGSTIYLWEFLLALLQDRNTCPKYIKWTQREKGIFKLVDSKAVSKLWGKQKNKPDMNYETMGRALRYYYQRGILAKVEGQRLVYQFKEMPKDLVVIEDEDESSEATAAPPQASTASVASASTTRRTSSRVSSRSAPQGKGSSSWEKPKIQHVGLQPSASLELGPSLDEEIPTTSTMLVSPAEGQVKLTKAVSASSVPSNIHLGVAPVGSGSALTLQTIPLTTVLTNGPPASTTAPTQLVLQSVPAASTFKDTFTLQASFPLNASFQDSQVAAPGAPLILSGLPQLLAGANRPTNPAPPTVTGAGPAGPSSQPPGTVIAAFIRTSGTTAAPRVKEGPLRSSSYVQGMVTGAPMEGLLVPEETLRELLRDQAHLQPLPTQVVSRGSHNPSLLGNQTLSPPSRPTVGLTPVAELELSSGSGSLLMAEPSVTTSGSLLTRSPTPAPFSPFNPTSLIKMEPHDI
Sequence of ELF1 (P32519 whole entry): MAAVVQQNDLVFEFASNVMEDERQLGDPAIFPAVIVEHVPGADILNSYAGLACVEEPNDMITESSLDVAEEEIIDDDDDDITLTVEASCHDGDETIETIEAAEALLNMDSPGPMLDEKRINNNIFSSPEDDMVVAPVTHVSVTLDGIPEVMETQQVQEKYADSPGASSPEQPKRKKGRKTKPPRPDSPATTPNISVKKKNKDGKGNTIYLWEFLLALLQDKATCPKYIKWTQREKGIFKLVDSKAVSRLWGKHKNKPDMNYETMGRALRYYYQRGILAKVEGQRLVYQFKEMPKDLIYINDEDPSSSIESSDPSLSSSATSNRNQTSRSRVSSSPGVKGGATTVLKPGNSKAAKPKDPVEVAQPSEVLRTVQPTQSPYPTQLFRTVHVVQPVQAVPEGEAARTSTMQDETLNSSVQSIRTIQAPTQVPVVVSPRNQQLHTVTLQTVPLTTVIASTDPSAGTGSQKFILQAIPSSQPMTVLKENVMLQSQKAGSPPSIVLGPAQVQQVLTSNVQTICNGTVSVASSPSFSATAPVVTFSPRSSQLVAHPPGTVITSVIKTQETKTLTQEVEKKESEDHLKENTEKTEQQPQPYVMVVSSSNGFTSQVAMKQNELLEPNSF
Sequence of CRX (O43186 whole entry): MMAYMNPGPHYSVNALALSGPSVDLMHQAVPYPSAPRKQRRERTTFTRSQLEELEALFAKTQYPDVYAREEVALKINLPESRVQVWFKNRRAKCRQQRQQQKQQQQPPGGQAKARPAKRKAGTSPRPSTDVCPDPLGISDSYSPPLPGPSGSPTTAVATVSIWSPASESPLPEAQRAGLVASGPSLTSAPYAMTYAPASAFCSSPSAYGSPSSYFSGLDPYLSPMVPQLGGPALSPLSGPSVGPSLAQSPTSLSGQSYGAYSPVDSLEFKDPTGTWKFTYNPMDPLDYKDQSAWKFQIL

Turning to GGCTTG, the binding signal was 1.12 fold enrichment (6-mer frequency, TF over GST control) with FLI1; 1.04 fold enrichment (6-mer frequency, TF over GST control) with ELK1; 1.04 fold enrichment (6-mer frequency, TF over GST control) with GABPA; 1.09 fold enrichment (6-mer frequency, TF over GST control) in the test with ERG; 1.02 fold enrichment (6-mer frequency, TF over GST control) in the test with SPI1; 1.06 fold enrichment (6-mer frequency, TF over GST control) with SPIB. In addition, the binding signal is 1.01 fold enrichment (6-mer frequency, TF over GST control) with FEV; 1.01 fold enrichment (6-mer frequency, TF over GST control) with ETV5; 1.12 fold enrichment (6-mer frequency, TF over GST control) with SPIC; 1.07 fold enrichment (6-mer frequency, TF over GST control) in the test with ELF4; 1.12 fold enrichment (6-mer frequency, TF over GST control) with ELK4; 1.01 fold enrichment (6-mer frequency, TF over GST control) with ETV2. Besides, the binding signal in the test with ELF3 was 1.11 fold enrichment (6-mer frequency, TF over GST control); in the test with CRX, 1.06 fold enrichment (6-mer frequency, TF over GST control); in the test with ETV1, 1.08 fold enrichment (6-mer frequency, TF over GST control).
TCGCCG: the binding signal is 1.14 fold enrichment (6-mer frequency, TF over GST control) in the test with FLI1; 1.24 fold enrichment (6-mer frequency, TF over GST control) with ELK1; 1.27 fold enrichment (6-mer frequency, TF over GST control) in the test with GABPA; 1.24 fold enrichment (6-mer frequency, TF over GST control) in the test with ERG; 1.23 fold enrichment (6-mer frequency, TF over GST control) in the test with ELF1; 1.34 fold enrichment (6-mer frequency, TF over GST control) with EHF. The binding signal with SPI1 was 1.14 fold enrichment (6-mer frequency, TF over GST control); in the test with SPIB, 1.16 fold enrichment (6-mer frequency, TF over GST control); with ELK3, 1.16 fold enrichment (6-mer frequency, TF over GST control); in the test with FEV, 1.26 fold enrichment (6-mer frequency, TF over GST control); with ETV5, 1.03 fold enrichment (6-mer frequency, TF over GST control); with SPIC it was 1.09 fold enrichment (6-mer frequency, TF over GST control). Moreover, the binding signal was 1.21 fold enrichment (6-mer frequency, TF over GST control) with ELF4; 1.3 fold enrichment (6-mer frequency, TF over GST control) with ELK4; 1.2 fold enrichment (6-mer frequency, TF over GST control) with ETV2; 1.21 fold enrichment (6-mer frequency, TF over GST control) in the test with ELF3; 1.37 fold enrichment (6-mer frequency, TF over GST control) in the test with ETV1.
